ssDAF-12 act – activators of S. stercoralis DAF-12 nuclear receptor; activation, % at 6.8 µM; HEK293 ssDAF-12/GRIP1 lit1-tk-luc reporter, luminescence; % of 3 µM dafachronic acid response; 370,000 tested, 1% active;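 active = activation above the mean over all tested compounds plus 3 SD, cut at about 0.9% in these data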;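 also: 0% = DMSO-only wells and 100% = 3 µM delta7-dafachronic acid wells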
DAX1 inh-1 – blocks DAX1 repression of SF-1 activated StAR promoter; inhibition, % at 6.8 µM; HEK293T StAR-luciferase reporter, SF-1/DAX-1 repression relief; 370,000 tested, 1.1% active; AID 652010;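 active = inhibition above the mean over all tested compounds plus 3 SD, cut at about 3.6% in these data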;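 also: 0% = DAX-1 cells with DMSO and 100% = cells lacking DAX-1 with DMSO; higher inhibition means more luminescence from relief of DAX-1 repression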
DAX1 inh-2 – inhibits human nuclear receptor DAX1; HEK293 Gal4-DAX1 luciferase reporter, luminescence; inhibition, % at 6.75 µM; 340,000 tested, 0.99% active; AID 504766;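 active = inhibition above the mean over all tested compounds plus 3 SD, cut at about 4.2% in these data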;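 also: 0% = DAX1-transfected cells with DMSO and 100% = empty-vector control cells with DMSO; inhibition shows as a rise in luminescence from relieved DAX1 repression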
Target sequence (P51843 207-470 limits assumed): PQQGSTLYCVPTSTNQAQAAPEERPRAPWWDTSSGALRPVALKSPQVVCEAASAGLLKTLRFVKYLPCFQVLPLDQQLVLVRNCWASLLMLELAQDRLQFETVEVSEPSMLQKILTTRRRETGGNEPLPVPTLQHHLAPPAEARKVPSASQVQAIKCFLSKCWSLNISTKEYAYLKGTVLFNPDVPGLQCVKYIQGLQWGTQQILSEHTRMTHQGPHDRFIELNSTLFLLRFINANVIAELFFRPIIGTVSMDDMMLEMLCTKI
hgDAF-12 ag – activates the H. glycines DAF-12 receptor ligand-binding domain. HEK293 GAL4-hgDAF12 UAS-luciferase reporter, agonist luminescence; normalized to butyrate control. activation, % at 6.8 µM. 370,000 tested, 1.8% active. AID 687014;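 active = activation above a cutoff set at the mean of all screened compounds plus 3 SD, cut at about 10% in these data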;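 also: 0% = DMSO wells and 100% = sodium butyrate wells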
hcDAF12 agonist – activators of H. contortus DAF-12 nuclear receptor; HEK293 hcDAF-12 lit1-tk-luc reporter, luminescence; 0% DMSO, 100% Δ7-dafachronic acid; activation, % at 6.8 µM; 370,000 tested, 1.4% active; AID 652067;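 active = activation above the mean of all tested compounds plus 3 SD, cut at about 5.5% in these data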;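 also: 100% = response to 3 µM Δ7-dafachronic acid high control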
* = called active by the depositor; · = no result shown. Sampled rows, rich in hits. Any-hit rate of the full collection: about 4.1%.

SMILES | ssDAF-12 act | DAX1 inh-1 | DAX1 inh-2 | hgDAF-12 ag | hcDAF12 agonist
O=C(CN1C(=O)CCSc2ccccc21)Nc1ccc(F)cc1F | -1 | 1 | · | -2 | -1
Cc1ccc(S(=O)(=O)N2CCC(C(=O)Nc3cccnc3)CC2)cc1 | -2 | 0 | 5.4* | -2 | 0
CCCNC(=O)Cn1c(=O)oc2cc(S(=O)(=O)N3CC(C)CC(C)C3)ccc21 (configuration not stated) | -1 | 0 | 0 | -2 | -1
CC(=O)c1sc(-c2ccccc2)cc1N | -2 | 0 | · | 0 | -1
CCCC/C=C1/[C@H](CC)N(C)C2=N[C@@H](c3ccccc3)CC(=O)N21 | -2 | · | · | 1 | 0
CCCC1NC(=O)c2cc3ccccc3cc2-n2c1nc1cc(Cl)ccc1c2=O (configuration not stated) | 1.4* | 1 | 1 | 0 | 1
Cc1cc(C(=O)NCCCN(C)C)c2ccccc2n1 | -1 | 0 | 2 | 0 | -1
Cc1ccc(-c2cnn(-c3cccc([N+](=O)[O-])c3)c2N)cc1 | -1 | 0 | 2 | 11* | -1
COc1ccc(C(=O)/C=C(\Nc2ccc(Br)c(C)c2)c2ccc(OC)cc2OC)c(OC)c1 | -1 | 1 | · | 7 | 2
Cc1ccc(C(=O)NCCC(=O)N2CCC3(CC2)NCCc2[nH]cnc23)cc1 | -1 | 0 | 1 | 2 | 0
COc1ccc(NC(=O)CSc2nnc(CNC(=O)COc3ccc(Cl)cc3)o2)cc1 | -2 | 0 | 0 | 13* | 1
Cc1ccsc1/C=N/Nc1nc(Cl)c(Cl)cc1Cl | 0 | 0 | 2 | 7 | 5
Cc1ccc(C(=O)N2CCOCC2)cc1[N+](=O)[O-] | 0 | 0 | -1 | 3 | 1
COc1ccc(C(=O)/C=C/Nc2ccc(C)cn2)cc1OC | 0 | 4.0* | 2 | 10 | 3
Cc1[nH]c2ccccc2c1/C=N/NC(=O)Nc1ccccc1 | 1 | 1 | 3 | 9 | 6.0*
COc1ccc(C2c3[nH]c4ccccc4c3C[C@H]3C(=O)N(c4ccccc4C(=O)N4CCC[C@H]4C(=O)O)C(=O)N23)cc1 (some centres not stated) | 0 | 1 | 5.2* | 1 | 5
COc1cc(C=O)ccc1OCc1ccccc1Br | 0 | 1 | -1 | 5 | 6.2*
CC1(C)NC(=O)N(CCC(=O)Nc2ccc(C(C)(C)C)cc2)C1=O | -1 | 0 | 1 | -1 | 0
COc1ccc(CCNC(=O)Cc2ccccc2)cc1OC | -1 | 0 | 5.6* | 1 | 1
c1ccc(Cn2c(-c3ccco3)nc3nc4ccccc4nc32)cc1 | 0 | 2 | 2 | 7 | 1
c1ccc(-c2nnc3n2N=C(c2ccc4ccccc4c2)CS3)cc1 | -2 | -4 | · | 5 | -4
CS(=O)(=O)c1ccc(Cl)c(NC(=O)Cc2ccccc2F)c1 | -1 | 0 | -1 | -2 | 0
O=C(CCCn1c(=O)oc2ccccc21)N1CCc2ccccc2C1 | 1 | 1 | 0 | 5 | 7.9*
Nc1c(-c2ccc(Cl)cc2)cnn1-c1ccccc1 | 1 | 2 | 3 | 10 | 3
CCCC(=O)Nc1c(C(=O)OCC)[nH]c2ccccc12 | 0 | 1 | 2 | 4 | 4
SMILES | ssDAF-12 act | DAX1 inh-1 | DAX1 inh-2 | hgDAF-12 ag | hcDAF12 agonist
CCCC#Cc1ccc(CC[C@H]2O[C@H]3CC[C@@H](CO)O[C@H]3C[C@H]2NC(=O)CN2CCOCC2)cc1 | -1 | 0 | · | -2 | 1
COc1ccc(OC)c(CN2C(=O)CCCCC2(C)c2nnnn2C2CCCC2)c1 (configuration not stated) | -2 | 0 | · | 0 | -2
O=c1[nH]c(-c2ccco2)nc2sc3c(c12)CCCC3 | 1 | 3 | 2 | 13* | 2
O=C(NCc1ccccc1)C1CCN(c2nc(-c3ccc(Br)cc3)cs2)CC1 | -2 | · | · | 4 | -3
OC(COc1ccc2ccccc2c1)CN1CCN(c2ccc(F)cc2)CC1 (configuration not stated) | 0 | 0 | 6.9* | 0 | 0
C=CCNC(=O)c1cc2sccc2n1C | -1 | 0 | 1 | 1 | 0
Nc1ccc2nc(SCC(=O)c3ccccc3)sc2c1 | 1.3* | -1 | -1 | 4 | 2
O=C(CNC(=O)c1cccs1)c1ccc([N+](=O)[O-])cc1 | -1 | 2 | 1 | 4 | 1
CNC(=O)[C@@H]1CC=C[C@@H]2CCN(c3ccccc3)C(=O)[C@@H]21 | -1 | · | · | 6 | 0
CCc1ccc(Nc2nnc(SCC(=O)Nc3sccc3C(N)=O)s2)cc1 | -1 | 0 | -1 | 8 | 2
Cc1ccc(NC(=O)c2cnn(-c3ccccc3)c2C)c(C)c1 | 0 | 1 | 2 | 7 | 2
C=CCc1ccc(OCCCOc2ccc(C)c(C)c2)c(OC)c1 | 0 | 0 | 0 | 1 | -1
CCOC(=O)C1=C[C@@H](C(C)(C)C)N(S(=O)(=O)c2ccc(C)cc2)[C@H]1c1ccc(F)cc1 | -2 | -4 | · | -3 | -3
CN(C)CCNC(=O)c1cccc2ccc(-c3ccc(-c4ccccc4)cc3)nc12 | 1.2* | -1 | -1 | 1 | 2
CSCCC(NC(=O)c1ccco1)C(=O)Nc1ccc(C)cn1 (configuration not stated) | 0 | 3.8* | 3 | 2 | 3
COc1ccc(S[C@]2(C(=O)N3CCCC3)CC(=O)N(c3ccccc3OC)[C@@H]2c2ccc(OC)cc2)cc1 | -1 | -1 | · | 2 | -1
O=C(C1CCC(CNc2c(N3CCCCC3)c(=O)c2=O)CC1)N1CCN(C2CCCCC2)CC1 (configuration not stated) | -2 | 1 | 4.4* | -1 | -1
C#CCCCN([C@@H](CC(C)C)C(=O)OC)S(=O)(=O)c1ccc(F)cc1Br | -2 | -2 | · | -1 | 4
CCCCN1C(=O)C(CC(=O)NC2CCCC2)CC(C(=O)N2CCCCCC2)=C1C (configuration not stated) | -1 | 1 | · | 0 | 1
CC(=O)NC(C)C(=O)N1CCCC1C(=O)N1CCCC1C(=O)NC(C)C(=O)NC1C(=O)NC(CC(C)C)C(=O)NC2CCCCNC(=O)CCC(C(=O)NC(Cc3ccc(O)cc3)C(=O)O)NC(=O)C3CCC(=O)OCC(NC(=O)C4CCCN4C(=O)C(Cc4c[nH]c5ccccc45)NC2=O)C(=O)NC(CC(=O)OC1C)C(=O)NC(Cc1c[nH]c2ccccc12)C(=O)N3 (configuration not stated) | 0 | 0 | · | -2 | -1
CC1CCN(Cc2ccc(NC(=O)CC3Oc4ccccc4NC3=O)cc2)CC1 (configuration not stated) | 0 | 0 | 6.2* | 1 | 3
COC(=O)CC1C(=O)NCCN1C(=O)c1ccccc1 (configuration not stated) | -1 | 0 | 2 | 1 | 0
Clc1ccccc1CSc1cc2c(nn1)-c1ccccc1CC2 | 0 | 2 | 1 | 11* | 4
COCCCNC(=O)c1ccc(Cn2c(=O)c3ccccc3n(Cc3ccc(C(C)C)cc3)c2=O)cc1 | -1 | 0 | · | 0 | -3
Cc1cc(C)n(-c2ccc(C(=O)OCC(=O)Nc3cc(Cl)ccc3[N+](=O)[O-])cc2)n1 | 1.2* | 0 | -1 | 2 | 5
CC1CCC(NC(=O)Cn2ncc3ccccc32)CC1 (configuration not stated) | 0 | 1 | 6.5* | 2 | 2
Cc1cccc(C)c1NC(=O)c1cnn(-c2ccccc2)c1C | -1 | -1 | 1 | 1 | 0

From PubChem BioAssay
